Results taken from PubChem BioAssay AID1981 (Southern Research Specialized Biocontainment Screening …, 2009).
Among all 2,200 compounds or so, about 480 (22%) were called active. The rule behind the calls is not given here. Not all results are given here. Entries with a potency or affinity are not part of this list.

Assay: S. Typhimurium GFP fluorescence modified counterscreen for PhoP regulon inhibitor project dose response (AID 1981);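 note: 0% = induced DMSO wells and 100% = uninduced wells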
Details: 4 h; series mostly up to 150 µM; inhibition: at the top concentration

Row | Compound | inhibition
1 | CCCCCNS(=O)(=O)c1cc(C)ccc1OC | 2.03% (inactive)
2 | O=C1Nc2ccccc2C(O)(C(=O)N2CCCCC2)N1c1ccccc1 (stereo unspecified) | 0.43% (inactive)
3 | Cc1cc(C2=NNC(=NC3CC3)SC2)c(C)n1Cc1ccco1 | -6.12% (inactive)
4 | Cc1cccc(OCCCSc2nc3ccc(C)cc3[nH]2)c1 | 8.72% (inactive)
5 | C=C(C)Cn1c(CCn2c3ccccc3c3ccccc32)n[nH]c1=S | -5.59% (inactive)
6 | N#C/C(=C\c1c(Cl)cccc1Cl)c1nc2ccccc2[nH]1 | 0.17% (inactive)
7 | COCc1cc(C)nc(N2CCc3ccccc32)c1C#N | -15% (inactive)
8 | CCOc1ccc2nc(COC(=O)c3ccco3)c(C(C)=O)[n+]([O-])c2c1 | 5.1% (inactive)
9 | CCOC(=S)SCC(=O)Nc1nc(-c2ccccc2)cs1 | -12.2% (inactive)
10 | COc1ccc2cc(C)c3nnc(SCC(=O)Nc4nc(-c5ccccc5)cs4)n3c2c1 | -5.19% (inactive)
11 | COc1ccc(-c2csc(NC(=O)C3CCCO3)n2)cc1 (stereo unspecified) | -2.8% (inactive)
12 | Cc1ccc(C[n+]2cc(-c3ccc(Cl)cc3)n3c2CCC3)cc1 | 0.58% (inactive)
13 | CN(C)CC(=O)Nc1nc(-c2ccccc2)cs1 | 2.72% (inactive)
14 | Cc1ccc(NC(=O)CCN2CCc3ccccc3C2)cc1 | 8.78% (inactive)
15 | CCCCCOC(=O)C1=C(C)Nc2nnnn2C1c1ccc(OC)c(OC)c1OC (stereo unspecified) | -12.6% (inactive)
16 | Cc1ccc(Nc2nc(CSc3nnc(-c4ccc(F)cc4)n3C)cs2)cc1 | 12.9% (inactive)
17 | CSc1cccc(NC(=O)COc2cccc3ccccc23)c1 | 26.1% (inactive)
18 | COc1ccc(OC)c(NC(=S)NCCCN2CCOCC2)c1 | -26.3% (inactive)
19 | COc1ccccc1NC(=S)NNC(=O)c1c(Cl)c(C)nn1C | -16.2% (inactive)
20 | C=CCN(CC=C)Cc1c[nH]c2ccccc12 | -6.22% (inactive)
21 | Cc1cc(C)[n+](C2C3CC4CC(C3)CC2C4)o1 (stereo unspecified) | -3.92% (inactive)
22 | Cc1cccc(-n2c(N)cc(=O)[nH]c2=S)c1C | 35.5% (inactive)
23 | CCOC(=O)c1c(N)ssc1=S | -4.32% (inactive)
24 | O=C1c2ccccc2NC(c2ccc(-c3cccc(Cl)c3)o2)N1O (stereo unspecified) | 39.3% (inactive)

Row | Compound | inhibition
25 | CCOC(=O)c1ccc2c(c1)C(=O)N(C1CCCCC1)C2=O | -0.64% (inactive)
26 | COc1cccc(C2Nc3ccccc3C(=O)N2O)c1O (stereo unspecified) | 20.4% (inactive)
27 | O=C(OCCN1C(=O)c2ccccc2C1=O)c1ccc(S(=O)(=O)N2CCCCCC2)cc1 | -5.15% (inactive)
28 | Cc1ccc([N+](=O)[O-])cc1NC(=O)CN(C(=O)c1ccc(Cl)cc1)C1CCCCC1 | 3.93% (inactive)
29 | Cc1cc(NC(=O)c2ccccc2-c2ccccc2)ccc1Br | 3.71% (inactive)
30 | CN1c2ccccc2C(=O)NC1c1ccc([N+](=O)[O-])s1 (stereo unspecified) | -1.37% (inactive)
31 | CCN(CC)Cc1c[nH]c2c(C(=O)OC)cccc12 | -10.6% (inactive)
32 | O=C(C1CCN(C2CC(=O)N(Cc3ccccc3)C2=O)CC1)N1CCCCCC1 (stereo unspecified) | -1.1% (inactive)
33 | N#Cc1c(N)n[nH]c1-c1cc2c([nH]1)CCCC2 | 4.52% (inactive)
34 | O=C(NCc1ccco1)c1c2c(nc3ccccc13)CCC2 | -6.14% (inactive)
35 | Cc1[nH]c2ccccc2c1C(=O)CN1CCSCC1 | -4.49% (inactive)
36 | c1ccc(C2CNCc3c2ccc2ccccc32)cc1 (stereo unspecified) | 12.6% (inactive)
37 | CCOc1ccc(CSC(CC(=O)O)C(=O)O)cc1 (stereo unspecified) | 0.82% (inactive)
38 | O=C(CCN1C(=O)c2ccccc2S1(=O)=O)Nc1ccc2c(c1)OCCO2 | 1.94% (inactive)
39 | CCOC(=O)c1cc2ccc(OC)c(OC)c2c(=O)s1 | -12.9% (inactive)
40 | COc1cccc(NC(=O)CNC(=O)c2cccs2)c1 | -4.85% (inactive)
41 | Cc1ccccc1Cn1nc(C)c(NC(=O)c2noc3c2CCc2ccccc2-3)c1C | -13.4% (inactive)
42 | O=C1C(c2ccc(F)cc2)N(Cc2ccc3c(c2)OCO3)C(=O)CN1C1CCCCCC1 (stereo unspecified) | -19.2% (inactive)
43 | COc1ccc(NC2=NC3(CCCCC3)N=C(N)N2)cc1 | -11.8% (inactive)
44 | CCOC(=O)c1c(C)[nH]c(C)c1C(=O)CSc1ncccn1 | -9.71% (inactive)
45 | Cc1cccn2cc(CSc3nnc(Nc4ccc(C(C)C)cc4)s3)nc12 | -0.41% (inactive)
46 | CC1CCN(C(=O)c2ccc3c(c2NCCO)C(=O)c2ccccc2C3=O)CC1 | 4.02% (inactive)
47 | CSc1nsc(SCC(=O)Nc2ccc(C(C)=O)cc2)n1 | -16.7% (inactive)
48 | CN(C(=O)/C=C/c1ccccc1)C1CCS(=O)(=O)C1 (stereo unspecified) | -5.09% (inactive)

Row | Compound | inhibition
49 | Cc1cc(C)nc(N(C#N)C(C)C(=O)N(C)C)n1 (stereo unspecified) | -16% (inactive)
50 | Cc1c(C)n(Cc2ccccc2)c2ncnc(N)c12 | -0.12% (inactive)
51 | O=c1[nH]c(CN2CC=C(c3ccccc3)CC2)nc2cc(C(F)(F)F)ccc12 | 3.42% (inactive)
52 | COc1ccc(Nc2nc(-c3cccc([N+](=O)[O-])c3)nc3ccccc23)cc1 | -16% (inactive)
53 | COc1ccccc1Nc1nc(NCc2ccco2)c2ccccc2n1 | 12.3% (inactive)
54 | BrC(=C\c1ccccc1)/C=N/N1CCN(c2ccccn2)CC1 | -4.11% (inactive)
55 | C/C(CC(=O)Nc1ccc(Cl)c(C(F)(F)F)c1)=N\NC(=O)c1cccc(O)c1 | 8.6% (inactive)
56 | N=c1n(CCO)c2ccccc2n1Cc1ccc(Cl)cc1 | 8.73% (inactive)
57 | N=c1n(Cc2ccc(Cl)cc2)c2ccccc2n1CC(O)c1ccco1 (stereo unspecified) | 2.34% (inactive)
58 | C#CCN1C(=O)C(O)(CC(=O)c2ccc(OC)c(OC)c2)c2ccccc21 (stereo unspecified) | -14.4% (inactive)
59 | CCCCCCCCOC(=O)C1=C(C)Nc2nnnn2C1c1cccs1 (stereo unspecified) | -13% (inactive)
60 | COc1ccc(Oc2ccccc2/C=N/O)cc1 | 2.01% (inactive)
61 | CCNC(=S)NNC(=O)c1ccc(OC(F)F)cc1 | -6.15% (inactive)
62 | COC(=O)c1ccc(COC(=O)c2ccccn2)cc1 | 0.02% (inactive)
63 | CC(C)NC(=O)CSc1nc(N)c(NC(=O)c2ccccc2F)c(=O)[nH]1 | -13.4% (inactive)
64 | Cc1cc(C)c2c(=O)[nH]c(SCC(=O)Nc3ccc(N(C)C)cc3)nc2n1 | 22.4% (inactive)
65 | CCOC(=O)C1=C(C)NC(=S)NC1c1ccc(OC(=O)c2ccco2)cc1 (stereo unspecified) | -2.14% (inactive)
66 | COc1ccc(NC2=NC(=S)N(c3cccc(C)c3)C23CCCCC3)cc1 | -1.25% (inactive)
67 | Cc1cccc(NC(=O)c2ccc(Cn3cc(C(F)(F)F)ccc3=O)cc2)c1 | -3.63% (inactive)
68 | O=C(O)/C=C/C(=O)Nc1cccc(C(F)(F)F)c1 | -8.86% (inactive)
69 | CN(C)CC(C(=O)c1ccccc1)c1ccccc1 (stereo unspecified) | 23.2% (inactive)
70 | Cc1ccc(C(=O)NCc2ccc(Cl)cc2)o1 | 2.23% (inactive)
71 | Cc1ccc(C(=O)Nc2ccc3c(c2)OCO3)o1 | 10.9% (inactive)
72 | O=C(NC(c1ccc(Cl)cc1)c1c(O)ccc2ccccc12)c1ccccc1 (stereo unspecified) | -19% (inactive)

Row | Compound | inhibition
73 | Cc1ccc2cccnc2c1NC(=S)NC(=O)c1ccccc1 | 24.2% (inactive)
74 | CCCCCn1c(C(C)NC(=O)CCC)nc2ccccc21 (stereo unspecified) | -0.25% (inactive)
75 | O=C(CCc1ccccc1)Nc1nc2ccc(S(=O)(=O)N3CCOCC3)cc2s1 | 30% (inactive)
76 | Cc1nc(SCC(=O)NC(C)c2ccccc2)c2oc3ccccc3c2n1 (stereo unspecified) | -4.01% (inactive)
77 | CCCN(CCC)CCCNS(=O)(=O)c1ccc2c(c1)oc(=O)n2C | -2.37% (inactive)
78 | NC(=O)c1ccccc1NC(=O)/C=C/C(=O)O | -6.39% (inactive)
79 | O=C(/C=C/c1ccccc1)N1CCN(c2c(Cl)cccc2[N+](=O)[O-])CC1 | -10.6% (inactive)
80 | C=CCn1c(C)cc(C(=O)CSc2nc(N)cc(N)n2)c1C | 25.2% (inactive)
81 | Clc1ccc(Nc2ncnc3c2cnn3-c2ccccc2)cc1 | -9.26% (inactive)
82 | CCCNC(=O)CN(C1CCCCC1)S(C)(=O)=O | -3.08% (inactive)
83 | CCCCC(=O)NCCNC(=O)c1cc(OCC(F)(F)F)ccc1OCC(F)(F)F | -9.07% (inactive)
84 | Cn1c(COc2ccccc2)nnc1SCc1nc2ccccc2[nH]1 | -28.7% (inactive)
85 | Cc1ccc(C)c(/C=C/C(=O)c2ccccc(=O)c2O)c1 | 38.6% (inactive)
86 | COc1ccc(C2=Nc3nc(-c4ccccc4)cn3C(c3ccc(OC)cc3)C2)cc1 (stereo unspecified) | 17.6% (inactive)
87 | N/C(=N\OC(=O)N1c2ccccc2Sc2ccccc21)c1ccccc1 | 20.9% (inactive)
88 | CCc1nn2cc(C(=O)c3cc(Cl)ccc3O)cnc2c1-c1ccc(F)cc1 | 3.07% (inactive)
89 | CCN(C(C)=O)c1nc(CSc2nnc(NC(C)C)s2)cs1 | 2.43% (inactive)
90 | CC1CCC(NC(=O)C2c3ccccc3C(=O)N2Cc2cccs2)CC1 (stereo unspecified) | 3.27% (inactive)
91 | Cn1ncc(Br)c1C(=O)NCc1cccs1 | -18.8% (inactive)
92 | O=C(CSc1nnc(-c2ccc(Br)cc2)o1)Nc1cccc2ccccc12 | -0.45% (inactive)
93 | O=C(CNc1ccccc1)Nc1ccc(F)cc1 | 14.3% (inactive)
94 | O=C(Oc1c(Br)cc([N+](=O)[O-])cc1Br)c1cccnc1 | 29.2% (inactive)
95 | O=C(Nc1ccc(F)cc1)c1ccccc1F | -9.79% (inactive)
96 | O=C(CCCN1C(=O)CCC1=O)Nc1ccc2c(c1)OCCO2 | -21.9% (inactive)

Row | Compound | inhibition
97 | CC(C)(C)c1nn(-c2ccccc2)c2[nH]c(=O)c(CNCc3ccco3)cc12 | -4.67% (inactive)
98 | O=P(Cc1cc[n+]([O-])cc1)(c1ccccc1)c1ccccc1 | -15.7% (inactive)
99 | CCCS(=O)(=O)N1CCCC(C(=O)N2CCN(c3ccccn3)CC2)C1 (stereo unspecified) | 6.36% (inactive)
100 | COc1ccc(-c2cn[nH]c2-c2ccc(OCc3ccc([N+](=O)[O-])cc3)cc2O)cc1 | 15.1% (inactive)
101 | CC(Oc1ccc(Cl)cc1)c1ccnn1S(=O)(=O)c1ccccc1 (stereo unspecified) | -5.43% (inactive)
102 | CCOC(=O)c1cc2sc(C)cc2n1CC(=O)NCc1ccc(F)cc1 | 1.75% (inactive)
103 | Cc1ccc(C(C)C)cc1C(=O)CC1(O)C(=O)N(C)c2ccccc21 (stereo unspecified) | -7.31% (inactive)
104 | CCn1ncc(/C=C/C(=O)NCc2cn(C)nc2C)c1C | -3.98% (inactive)
105 | COC(=O)COc1ccc(S(=O)(=O)Nc2ccccc2SC)cc1 | -20.6% (inactive)
106 | COc1ccc(OC)c(NC(=O)c2ccccc2NS(=O)(=O)c2cccc3cccnc23)c1 | 6.2% (inactive)
107 | O=C(CSc1ncn[nH]1)Nc1cccc2ccccc12 | -11.3% (inactive)
108 | O=S(=O)(Nc1ccc(N=Nc2ccc(O)c3ccccc23)cc1)c1ccccc1 | 23.8% (inactive)
109 | CCn1c(CNC(=O)c2cccc(C)c2)nc2ccccc21 | -13.4% (inactive)
110 | S=c1nc(-c2ccccc2)oc2c1CCCC2 | 18.1% (inactive)
111 | CCC(=O)c1cn(Cc2ccc(C#N)cc2)c2ccccc12 | 1.62% (inactive)
112 | O=c1c2oc3ccccc3c2ncn1Cc1ccc(Cl)cc1 | -20.7% (inactive)
113 | Cc1[nH]n(-c2ncc(-c3ccc(Cl)cc3)s2)c(=O)c1C(c1ccc(Cl)cc1)C(C#N)C#N (stereo unspecified) | 26.5% (inactive)
114 | Cc1ccc(-n2nc(C)c(C3C(C#N)=C(N)Oc4c3c(=O)oc3ccccc43)c2Cl)cc1 (stereo unspecified) | 30.2% (inactive)
115 | Cc1snc(S(=O)(=O)/C(C#N)=N\Nc2ccccc2)c1C#N | 7.12% (inactive)
116 | COc1ccc(CCC(=O)N2CCC3(CC2)OCCO3)cc1 | 1.72% (inactive)
